GLP-1R inv ag: qHTS of GLP-1 Receptor Inverse Agonists (Inhibition Mode); Potency, µM (highest dose often 38.3 µM), actives largely listed as inhibitors; AID 624417, 2012; 1.6% of 410,000 active; HEK293 GLP-1R CRE-luciferase, luminescence, 24 h; GLP-1R form is constitutively active; also: nearly all actives have a fitted effect of over 55% in size
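Inverse agonism was detected as reduced cAMP-driven luciferase luminescence after 24 h compound treatment. The cells were HEK293 clones expressing constitutively active human GLP-1R with the reporter. Reporter-only and GPR119 cell lines served as counterscreen controls.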
mIDH1 inhibitor: qHTS for Inhibitors of mutant isocitrate dehydrogenase 1 (IDH1): qHTS; Isocitrate dehydrogenase [NADP] cytoplasmic (Homo sapiens), O75874; IDH1-R132H enzyme, NADPH consumption, diaphorase/resazurin fluorescence; Potency, µM (top dose mostly 76.6 µM), most hits filed as inhibitors; 0.093% of 390,000 active; AID 602179, 2012; also: nearly all actives have a fitted effect of over 65% in size
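IDH1-R132H (0.5 ug/mL dispensed) in pH 7.5 Tris buffer was preincubated 30 min with compound, then given a substrate mix of 0.016 mM NADPH and 2 mM alpha-KG for 80 min at room temperature; remaining NADPH was read by diaphorase/resazurin fluorescence.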
PTHR1 ag: qHTS for PTHR1 Agonists: Primary Screen | 0.075% of 410,000 active | Potency, µM (top dose mostly 115 µM), actives largely listed as activators | HEK293 GP2 PTHR1 cells, GloSensor cAMP luminescence, 1 h; also: nearly all actives have a fitted effect of over 55% in size
Target sequence (Q03431 whole entry, looked up): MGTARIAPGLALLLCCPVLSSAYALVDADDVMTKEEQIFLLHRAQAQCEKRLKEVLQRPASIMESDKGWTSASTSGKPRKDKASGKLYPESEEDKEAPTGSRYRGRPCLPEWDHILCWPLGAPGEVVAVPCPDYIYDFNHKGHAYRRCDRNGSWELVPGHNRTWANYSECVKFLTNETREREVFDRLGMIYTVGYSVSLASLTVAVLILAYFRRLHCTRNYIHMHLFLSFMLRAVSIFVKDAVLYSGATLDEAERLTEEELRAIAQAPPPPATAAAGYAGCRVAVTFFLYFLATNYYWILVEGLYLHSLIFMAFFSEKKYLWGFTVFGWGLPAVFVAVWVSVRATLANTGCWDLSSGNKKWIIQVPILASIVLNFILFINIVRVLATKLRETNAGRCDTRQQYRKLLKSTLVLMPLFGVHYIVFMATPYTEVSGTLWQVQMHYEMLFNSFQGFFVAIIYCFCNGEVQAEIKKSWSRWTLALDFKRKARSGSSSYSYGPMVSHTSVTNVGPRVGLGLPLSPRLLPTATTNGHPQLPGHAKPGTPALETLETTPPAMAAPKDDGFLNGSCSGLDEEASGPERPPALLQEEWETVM
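HEK-293-derived GP2 cells expressing PTHR1 and a GloSensor cAMP reporter, 3,000/well, plated overnight, given luciferin plus IBMX (each 0.5 mM as added) for 1 h at 37 °C, then compound for 1 h at 37 °C. Luminescence was read after 15 min at room temperature.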
GLP1R ag: qHTS of GLP-1 Receptor Agonists. Glucagon-like peptide 1 receptor (Homo sapiens), P43220. 0.007% of 380,000 active. HEK293 GLP-1R CRE-luciferase, luminescence, 4-6 h; cells express a hypersensitive GLP-1R form. Potency, µM (series often up to 45.6 µM), usual class: activators
HEK293 tox: qHTS of GLP-1 Receptor Inverse Agonists: Cytotox Screen; HEK293 cAMP-luciferase reporter cells, luminescence, 24 h; Potency, µM (doses to about 38.3 µM), usual class: inhibitors; 0.13% of 410,000 active;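 also: loss of luciferase light is scored as toxicity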
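Cells in DMEM/10% Nu serum/1% pen-strep, 1536-well format. Pre-incubated 12 h, dosed with 23 nL compound, incubated a further 24 h. Luciferase detection, 12 min at room temp, luminescence.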
LDHA inh: qHTS assay for inhibitors of human lactate dehydrogenase; L-lactate dehydrogenase A chain (Homo sapiens), P00338; purified LDHA, NADH/diaphorase-resazurin fluorescence; active compounds read low; activity change, % (values are at about 110 or 230 µM); 0.15% of 480,000 active; in the data active = activity change below about -30%; inconclusive = mostly about -25% to -30%
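Remaining NADH was detected by diaphorase (0.133 mg/mL) converting 37 µM resazurin to fluorescent resorufin, read at 0 and 20 minutes. The preceding 5-minute room-temperature reaction used 2 nM LDHA, 0.2 mM sodium pyruvate and 0.06 mM NADH at pH 7.4.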
Numbers stand for hits; . = inactive; ? = inconclusive; / = no result given; [ ] = another dose, or the depositor's remark. The list is not random: actives were taken first. Their share in the collection is about 1.7%. Unless noted, calls follow the shape of the dose curve; as a rule, active = well fitted curve in the direction sought with a large enough effect; inconclusive = small, poorly fitted or top-dose-only effect, or another doubt; inactive = no such curve, though single readings can be large; an effect the other way counts as inactive or inconclusive.

SMILES	GLP-1R inv ag	mIDH1 inhibitor	PTHR1 ag	GLP1R ag	HEK293 tox	LDHA inh
CCOC(=O)c1c(-c2ccc(OC)cc2)oc2ccc(OC(=O)N(C)C)cc12	5.6µM	.	.	.	.	.
CN1CC2(C)CNCC(C)(C1)C2O (centres undefined)	/	/	/	/	/	.
C/C(=C\c1c[nH]c2ccccc12)[N+](=O)[O-]	/	/	/	/	/	.
CN(C(=O)Oc1ccc(C(=O)c2ccc(Cl)cc2)cc1)c1ccccc1	10µM	.	.	.	.	.
c1cc2n(c1)-c1c(ccc3c1OCO3)CNC2c1ccc2c(c1)OCO2 (centres undefined)	8.9µM	.	.	.	.	.
CC[C@@H](C(=O)[C@@H](C)[C@@H](O)[C@H](C)CCc1ccc(C)c(O)c1C(=O)O)[C@H]1O[C@](CC)([C@H]2CC[C@](O)(CC)[C@H](C)O2)C[C@@H]1C	10µM	.	.	.	10µM	.
C=C1C(=O)[C@@]23C[C@H]4[C@@H]5[C@@]6(C)CCC[C@@]57[C@@H]2[C@@H](O)[C@@H]1C[C@H]3[C@H]7N4C6	8.9µM	.	.	.	?	.
CCOc1cc(/C=C2\SC(=S)N(NC(=O)c3cccnc3)C2=O)ccc1O	.	.	.	.	11µM	.
COc1ccc(C2SCC(=O)Nc3c2c(C)nn3C)cc1OC (centres undefined)	/	/	/	/	/	.
COc1ccc(CCNCc2cccc(Br)c2)cc1	/	/	/	/	/	.
Cc1ccc(C)c(Cn2c(C(=O)O)c(C=O)c3ccccc32)c1	.	.	.	.	.	.
Cc1ccc(OCC(=O)N2CCN(Cc3ccc(F)cc3)CC2)cc1	.	/	.	/	.	.
COc1cc(C2c3cc4c(cc3CC3COC(=O)C32)OCO4)cc(OC)c1OC (centres undefined)	0.28µM	.	.	.	?	.
CC(Oc1ccc(F)cc1)C(=O)N(CCC1=CCCCC1)c1c(N)n(Cc2ccccc2)c(=O)[nH]c1=O (centres undefined)	11µM	.	.	.	?	.
N#Cc1ccc(NC(=O)COC(=O)c2nc(-c3ccccc3)n(-c3ccccc3)n2)cc1Cl	/	/	/	/	/	.
O=C(NCCN1CCC(n2c(=O)[nH]c3ccccc32)CC1)c1ccc2ccccc2c1	?	/	.	.	.	.
O=c1c2ccccc2nc(-c2ccccc2)n1-c1cccc(O)c1	1µM	.	.	.	.	.
O=C1NC(=O)N(c2ccc(Cl)cc2)C(=O)/C1=C\c1ccc(Sc2nc3ccccc3[nH]2)o1	?	.	.	.	?	-76
Cc1ccc(C(=O)C2CN3CCC2CC3)cc1 (centres undefined)	7.1µM	.	.	.	.	.
CC[N+](C)(CC)CCCOC(=O)C(O)(c1ccccc1)C1CCCCC1 (centres undefined)	.	.	.	.	.	-82
NC1CCCN(Cc2cccnc2)C1 (centres undefined)	/	/	/	/	/	.
Cc1oc(-c2cccc(Cl)c2)nc1CN1CCC(C(=O)NCCCN2CCN(c3cccc(Cl)c3)CC2)CC1	?	.	.	/	.	.
CCc1ccc(-c2nc(CN3CCCC(C(=O)N4CCN(c5cc(Cl)ccc5C)CC4)C3)c(C)o2)cc1 (centres undefined)	4.5µM	?	.	/	?	.
COC(=O)C1=C(c2ccc(OCc3ccccc3)cc2)C[C@@H]2CC[C@H]1N2C(=O)NCc1ccccc1	?	.	.	.	.	.
COc1ccc(C2NCc3ccc4c(c3-n3cccc32)OCO4)cc1O (centres undefined)	?	.	.	.	?	.
Cc1cc(C)c2[nH]c(C)c(CCN)c2c1	/	/	/	/	/	.
COc1ccc(-c2c(C)c3ccc(OC(=O)N(C)C)cc3oc2=O)cc1	/	/	/	/	/	.
O=C(COc1ccc(Br)cc1)N1CCN(C2CCCC2)CC1	.	.	.	.	.	.
OC(c1cccc(Cl)c1)(c1cccc(Cl)c1)C1CN2CCC1CC2 (centres undefined)	3.98µM	.	.	.	?	.
